The results in this text go back to PMC5540273 (PLoS ONE, 2017).

Among the test systems are GRK1; GRK4; GRK7; GSK3A; GSK3B; HCK; HIPK1.
Common to all, as to conditions: concentration: 1 μM, replicates: in singlicate; n = 1
The next assay has as its system T1, GRK2.
T1 construct: gene ADRBK1

In a further assay the test system is T2, GRK3.
T2 construct: gene ADRBK2

In a further assay the test system is T3, HASPIN.
T3 construct: gene GSG2

Each structure is given as a SMILES string.
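Also: KINOMEscan kinase panel screen.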

Take `COc1ccc(-c2oc3ncnc(N)c3c2-c2ccc(OC)cc2)cc1` [SB-589132]: the “%Inh” value in the assay with GRK1 was 0%; in the assay with GRK2, 0%; in the assay on GRK3, 70%; in the assay on GRK4, 9%; in the assay on GRK7, 0%; in the assay on GSK3A it was 15%. For the same compound, the “%Inh” value was 0% in the assay with GSK3B, 64% in the assay with HASPIN, 14% in the assay with HCK and 0% with HIPK1.

Take `CCc1nc(-c2cccc(N(C)S(=O)(=O)c3ccccc3)c2)c(-c2ccnc(Nc3ccc(N4CCN(C(C)=O)CC4)nc3)n2)s1` [GSK1645895]: the “%Inh” value with GRK1 was found to be 0%; in the assay with GRK2, 0%; in the assay on GRK3, 0%; with GRK4 it was 0%; in the assay on GRK7 it was 0%; with GSK3A it was 11%. Besides, the “%Inh” value is recorded as 20% in the assay on GSK3B, 0% in the assay with HASPIN, 0% in the assay on HCK and 1% in the assay with HIPK1.

In the case of `Cc1cccc(-c2nc(Nc3ccc4[nH]nnc4c3)c3ccccc3n2)n1` [GW867587], the “%Inh” value with GRK1 was 3%; with GRK2, 0%; in the assay on GRK3, 24%; in the assay on GRK4 it was 0%; in the assay with GRK7, 0%; in the assay on GSK3A, 0%. Moreover, the “%Inh” value in the assay on GSK3B is on record as 0%; in the assay with HASPIN, 0%; in the assay on HCK, 10%; in the assay with HIPK1, 0%.

For `O=C(Nc1n[nH]c2nc(-c3ccco3)c(Br)cc12)c1ccc(CN2CCCC2)cc1.O=C(O)[C@H](O)[C@@H](O)C(=O)O` [SB-742352], the “%Inh” value was found to be 6% in the assay on GRK1; 0% in the assay with GRK2; 0% with GRK3; 20% with GRK4; 0% in the assay with GRK7; 76% with GSK3A. For the same compound, the “%Inh” value with GSK3B is listed as 15%; in the assay with HASPIN, 15%; in the assay on HCK, 26%; with HIPK1 it was 0%.
